In PubChem BioAssay AID1285 (Columbia University Molecular Screening Center, 2008):
In all, about 190,000 compounds went through this assay and about 1,600 (0.84%) were called active. Shown is part of a subset that was picked to be rich in actives. Unmarked numbers belong to inactive results.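 Rule for the calls: active = inhibition above a set limit, derived from the sample mean plus 3 SD (cut at about 45% in these data); inconclusive = one replicate passes the limit while the other fails; inactive = the rest.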

Assay: APP 5'UTR translational reporter suppression – APP 5'UTR luciferase, SH-SY5Y cells, primary screen (AID 1285)
Settings: SH-SY5Y APP 5'UTR-luciferase reporter, luminescence; at 2 µM; active compounds read high
For CSc1nc(C)cc(SC(C(C)=O)C(=O)Nc2ccccc2)n1 (configuration not stated), the inhibition was -17.5%.
C=CCN1C2CCCC1CC(NC(=S)Nc1cccc(OC)c1)C2 (configuration not stated) showed an inhibition of -2.4%.
For Cc1ccc(-c2cc(=O)c3ccc(Cl)cc3[nH]2)cc1, the inhibition was -13.4%.
For N=c1c2c(-c3ccccc3)c(-c3ccccc3)n(Cc3ccccc3)c2ncn1CCCO, the inhibition was 77.3% (active).
For COc1ccccc1OCCC(=O)OCC(=O)NC(=O)NC(C)(C)C, the inhibition was -5.5%.
For CC(C)(C)NC(=O)C(=O)NCc1ccncc1, the inhibition was -1.4%.
O=C(COC(=O)c1cc(-c2cccs2)nn1-c1ccccc1)Nc1cc([N+](=O)[O-])ccc1Cl gave an inhibition of -13.5%.
COc1ccc(-n2nnnc2-c2nc3ccccc3s2)cc1 showed an inhibition of -237%.
CCOc1ccc(CCNC(=O)C2=C(C)C(=O)OC23CCC(C)CC3)cc1OCC (configuration not stated) showed an inhibition of -9.6%.
For Cc1ccc(CNC(=O)C2CC(=O)N(C3CCCCCCC3)C2)cc1 (configuration not stated), the inhibition was -17.8%.
For CCc1ccc(CNC(=O)C2CC(=O)N(CCc3ccc(C)cc3)C2)cc1 (configuration not stated), the inhibition was 50.9% (active).
In the case of OCCC1CN(Cc2cccc(O)c2)CCN1CCc1ccccc1 (configuration not stated), the inhibition is reported as 1%.
With CNC(=S)NNC(=O)c1cccn(Cc2ccccc2)c1=O the inhibition was 4.8%.
CCOc1c(Cl)cc(/C=N/O)cc1OC gave an inhibition of -23.6%.
For O=C(CSc1ncn[nH]1)Nc1ccnc2ccccc12, the inhibition was 4%.
Work on COc1ccc(CCNC(=O)CN(c2ccccc2)S(C)(=O)=O)cc1OC yielded an inhibition of -22.4%.
Work on Nc1ccc(Oc2ccc(Cl)cc2)cc1 yielded an inhibition of 11.4%.
Compound O=S(=O)(NCCc1ccncc1)c1ccccc1 has an inhibition of 16.4%.
In the case of CCCOc1ccccc1C1CC(=O)Nc2cc3c(cc21)OCO3 (configuration not stated), the inhibition is reported as 92.3% (active).
O=C(Nc1ccnc(-c2ccncc2)n1)c1cccs1 gave an inhibition of 5.8%.
COc1ccc(OC(C)C(=O)NCCc2nc3ccccc3[nH]2)cc1 (configuration not stated) showed an inhibition of -10.4%.
With Cc1ccc(C(=O)NN(CCC#N)C2=NS(=O)(=O)c3ccccc32)cc1 the inhibition was -1.1%.
Work on CC1=NCCN1S(=O)(=O)c1cccc([N+](=O)[O-])c1 yielded an inhibition of 11.4%.
Work on O=C(/C=C/c1ccc(N2CCOCC2)cc1)c1ccccc1 yielded an inhibition of -140%.
In the case of Cc1ccc(/C=N/NC(=O)C2=NNC(c3ccccc3)(c3ccccc3)C2)c(O)c1, the inhibition is reported as 73% (active).
In the case of COc1ccccc1C1C2=C(COC2=O)Nc2cc3c(cc21)OCO3 (configuration not stated), the inhibition is reported as 94.5% (active).
Work on Cc1cc(C)c(S(=O)(=O)N2CCOCC2)cc1C yielded an inhibition of 10.3%.
